High-throughput results from PubChem.
Only some compounds are listed: those with a hit (about 1.5% of all), similar ones and a draw of the others.
BLM inh = Bloom syndrome helicase (human) inhibition | P54132 | recombinant BLM DNA unwinding, fluorescence dequenching | Potency, µM (highest dose often 56.1 µM), for the others: top-dose activity change, negative = inhibition, hits mostly inhibitors | 350,000 compounds, 0.2% hits | AID 2528;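 note: potency is the fitted concentration of half-maximal effect; plate controls were vehicle for no effect and no enzyme for full effect; nearly all actives have a fitted effect of over 35% in size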
FEN1 inhibitor = human FEN1 inhibition. Recombinant FEN1 flap cleavage, fluorescence, 15 min. Potency, µM (top dose mostly 114 µM), for the others: at the top dose activity change, negative = inhibition, hits mostly inhibitors. 390,000 compounds, 0.35% hits. AID 588795; note: potency is the fitted concentration of half-maximal effect; nearly all actives have a fitted effect of over 65% in size
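Nuclease activity of 10 nM FEN1 was measured after 15 min of room-temperature exposure to titrated compounds, by adding 50 nM flap substrate and reading plates at 0 and 15 min.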
APE1 inh = blocks human APE1 abasic DNA cleavage; recombinant APE1, TAMRA/BHQ-2 abasic DNA cleavage fluorescence; Potency, µM (highest dose often 65.8 µM), for inactives: top-dose activity change, negative = inhibition, most hits filed as inhibitors; 350,000 compounds, 0.35% hits; AID 2517;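 note: potency is the fitted concentration of half-maximal effect; plate controls were vehicle for no effect and reference inhibitor for full effect; nearly all actives have a fitted effect of over 55% in size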
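Kinetic fluorescence read (525 ex/598 em nm, three reads 60 s apart) of AP-site incision; signal = third minus first read. Enzyme 0.75 nM, dual-labelled THF duplex 50 nM, compound preincubation 15 min RT.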
PI5P4K alpha inh = blocks human PI5P4K alpha kinase activity; max response, %; PI5P4Kalpha enzyme, ADP-Glo luminescence, 60 min; hits give low values; 330,000 compounds, 1.2% hits; active = max response of -50% or lower; inconclusive = between -30% and -50%; inactive = -30% or higher; note: value at the top dose of about 77 µM
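ADP-Glo luminescence end-point after a 60 min room-temperature kinase reaction. PI5P4Kalpha and substrate in HEPES pH 7.4 buffer with EGTA, 0.1% CHAPS and 5% DMSO; ATP at 5 microM final.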
GCN5L2 inh = blocks human GCN5L2 histone acetyltransferase | GCN5L2 HAT assay, ThioGlo1 CoA-SH fluorescence | Potency, µM (highest dose often 58.9 µM), inactives show top-dose activity change, negative = inhibition, actives largely listed as inhibitors | 390,000 compounds, 0.21% hits | AID 504327; note: potency is the fitted concentration of half-maximal effect
Target sequence (Q92830 whole entry, looked up): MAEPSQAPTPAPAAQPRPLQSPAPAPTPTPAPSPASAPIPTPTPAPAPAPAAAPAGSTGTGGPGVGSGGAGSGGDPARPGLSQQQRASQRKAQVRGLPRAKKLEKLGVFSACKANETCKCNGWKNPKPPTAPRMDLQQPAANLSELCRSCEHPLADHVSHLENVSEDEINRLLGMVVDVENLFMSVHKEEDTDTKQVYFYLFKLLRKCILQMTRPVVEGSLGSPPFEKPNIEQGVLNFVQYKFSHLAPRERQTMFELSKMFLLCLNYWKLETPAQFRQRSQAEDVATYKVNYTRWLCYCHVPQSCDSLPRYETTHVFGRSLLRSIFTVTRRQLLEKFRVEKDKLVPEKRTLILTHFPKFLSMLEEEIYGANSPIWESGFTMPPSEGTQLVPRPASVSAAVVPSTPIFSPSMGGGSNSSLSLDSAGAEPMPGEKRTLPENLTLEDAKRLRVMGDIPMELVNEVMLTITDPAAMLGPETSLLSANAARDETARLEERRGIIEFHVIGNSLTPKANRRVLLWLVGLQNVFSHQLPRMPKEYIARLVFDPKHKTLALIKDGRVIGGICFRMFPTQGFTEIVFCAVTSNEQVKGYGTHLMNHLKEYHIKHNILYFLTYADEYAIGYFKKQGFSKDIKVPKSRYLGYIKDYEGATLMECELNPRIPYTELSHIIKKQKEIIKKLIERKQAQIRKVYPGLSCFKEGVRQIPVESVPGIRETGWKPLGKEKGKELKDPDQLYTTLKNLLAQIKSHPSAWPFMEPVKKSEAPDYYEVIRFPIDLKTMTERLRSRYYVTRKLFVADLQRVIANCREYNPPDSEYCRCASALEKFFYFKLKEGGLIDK
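Preincubate 20nM GCN5L2 with compound 15 min, RT → add 50uM ThioGlo1 + 75uM H3(1-25) + 70uM acetyl-CoA → read fluorescence 0 and 20 min. Primary qHTS; fluorescent artifacts likely.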
RECQ1 inh-1 = blocks DNA unwinding by human RECQ1; P46063; RECQ1 DNA unwinding, red fluorescence kinetic read; Potency, µM (doses to about 57.3 µM), without a hit: top-dose activity, negative = inhibition, actives largely listed as inhibitors; 240,000 compounds, 0.54% hits;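 note: potency is the fitted concentration of half-maximal effect; plate controls were vehicle for no effect and no enzyme for full effect; nearly all actives have a fitted effect of over 30% in size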
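RECQ1T1 50 nM; forked duplex (20 bp + 30-nt ss tails) 200 nM, ATP 2 mM final; pH 8.0, 2 mM MgCl2, 2.5 ug/ml poly(dI-dC); 15 min compound preincubation; discontinuous kinetic read over 2 h at RT.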
RECQ1 conf = confirmation of human RECQ1 helicase inhibitors; RECQ1 helicase DNA unwinding, fluorescence; 610 compounds, 28% hits; Potency, µM (highest dose often 229 µM), for inactives: top-dose activity change, negative = inhibition, actives largely listed as inhibitors; shares compounds with RECQ1 inh-1; note: potency is the fitted concentration of half-maximal effect; nearly all actives have a fitted effect of over 45% in size
RECQ1 ADP FP = ADP displacement flagged in RECQ1 inhibitor counter-screen. shares compounds with RECQ1 inh-1. ADP fluorescence polarization displacement counterscreen. Potency, µM (titrated, usually from 228 µM), for inactives: at the highest dose activity change, negative = inhibition, hits mostly inhibitors. 530 compounds, 27% hits. AID 2711; note: potency is the fitted concentration of half-maximal effect; nearly all actives have a fitted effect of over 45% in size
RECQ1 inh-2 = confirmation of human RECQ1 helicase inhibitors; shares compounds with RECQ1 inh-1; recombinant RECQ1 DNA unwinding, red fluorescence; Potency, µM (series often up to 119 µM), for inactives: at the top dose activity, negative = inhibition, hits mostly inhibitors; 1,100 compounds, 15% hits; AID 504841; note: potency is the fitted concentration of half-maximal effect; nearly all actives have a fitted effect of over 50% in size
* marks the source's active call; other numbers are inactive results; i = inactive; ? = inconclusive; · = no result given; [ ] = dose if it differs, or a comment. Unless noted, calls come from the whole dose curve; as a rule, active = well fitted curve in the direction sought with a large enough effect; inconclusive = small, poorly fitted or top-dose-only effect, or another doubt; inactive = no such curve, though single readings can be large; an effect the other way counts as inactive or inconclusive. Unless noted, % is set by controls: 0 for no effect and ±100 for the full control effect.

SMILES	BLM inh	FEN1 inhibitor	APE1 inh	PI5P4K alpha inh	GCN5L2 inh	RECQ1 inh-1	RECQ1 inh-2	others
COc1ccc2c(c1)Cc1sc(NC(=O)c3cccs3)nc1-2	-19.9%	5.4%	-12.7%	?	-4.4%	?	16.9%
N#Cc1c(-c2ccco2)cc(C2CC2)nc1SCC(=O)c1ccccc1	?	-5.0%	-5.4%	·	-16.3%	-8.8%	·
CSc1nc(SCC(=O)O)c2sc3nc(-c4ccccc4)c4c(c3c2n1)CCC4	-15.7%	?	?	-17.5	?	-18.8%	·
O=C(O)c1cccc(-c2nc(-c3ccccc3C(F)(F)F)no2)c1	·	·	7.1%	·	·	·	·
CCN1CCN(c2cc(C)c3cc(NC(=O)c4ccc(OC)c(OC)c4)ccc3n2)CC1	-6.6%	?	-1.0%	-0.2	-16.2%	22.4µM*	?
COc1ccc(NC(=O)c2c(NCc3ccc(C)o3)sc3c2CCC(C)C3)cc1 (stereo not drawn)	-9.7%	-5.1%	·	·	-13.3%	·	·
C=CCn1c(O)c(N=NC(=O)CNC(=O)/C=C/c2ccco2)c2ccccc21	?	?	?	·	-13.8%	?	?
CN1/C(=C/C(=S)NC(=O)C2(C)CC2(Cl)Cl)C(C)(C)c2ccccc21 (stereo not drawn)	-8.0%	0.6%	2.9%	-0.6	-2.2%	i	·
Clc1ccccc1OCc1nnc(-c2ccccc2Br)o1	-7.7%	-16.8%	8.3%	0.2	-9.5%	i	·
CCOc1ccccc1Nc1nnc(SCC(=O)NC(Cc2c[nH]c3ccccc23)C(=O)O)s1 (stereo not drawn)	-10.9%	2.7%	-1.1%	-10.2	-19.7%	0.4%	·	RECQ1 conf=-3.0%;RECQ1 ADP FP=?
COc1cccc(Nc2ccccc2C(=O)O)c1	0.4%	-0.9%	3.9%	-27.3	0.6%	13.7%	·
Oc1cc2c(cc1O)[C@@H]1c3ccc(O)c(O)c3OC[C@]1(O)C2	-18.4%	·	3.16µM*	·	·	12.6µM*	?
Cc1ccc(Nc2nnc(SCC(=O)NC(Cc3c[nH]c4ccccc34)C(=O)O)s2)cc1 (stereo not drawn)	-2.4%	-11.6%	-4.0%	-28.6	-1.3%	i	·	RECQ1 conf=-2.9%;RECQ1 ADP FP=13.4%
O=C1CSC(=S)N1Cc1cccnc1	-5.7%	-15.5%	?	-18.3	-2.6%	25.1µM*	?
Cc1ccc(-c2cc(C(=O)N3CCN(c4ccc(F)cc4)CC3)c3ccccc3n2)o1	-13.5%	6.4%	?	?	-6.1%	-25.1%	·
COc1cc(/C=N/N2C(=O)CSC2=S)ccc1O	-1.0%	?	4.3%	-50.6*	-7.9%	?	?
O=C(CSc1c2c(nc3ccccc13)CCCC2)NCc1ccco1	-0.7%	19.3%	8.4%	1.7	-3.5%	14.1µM*	-1.0%	RECQ1 conf=-6.5%[114 µM];RECQ1 ADP FP=?
CCOC(=O)C1=C(O)/C(=C/c2cc(OC)c(O)c(OC)c2)SC1=Nc1ccc(OC)cc1	-5.7%	?	?	2.3	-7.9%	14.1µM*	?
Cc1ccc(S(=O)(=O)N2CCN(c3nc(-c4cccs4)cc4ccccc34)CC2)cc1	·	-3.9%	·	·	·	·	·
C=CCn1c(COc2ccc(F)cc2)nnc1SCC(=O)NC(=O)NCc1ccco1	-29.0%	3.4%	?	·	-9.5%	?	?
O=C(O)C(C(=O)/C=C/c1ccco1)=C1SCCS1	-14.5%	-34.6%	25.1µM*	-62.3*	-11.0%	?	?
CCN(CC)c1ccc(C=C2C(=O)OC(c3ccccc3)OC2=O)cc1 (stereo not drawn)	-3.0%	-2.5%	11.7%	-2.1	-1.5%	12.9%	·
